Each structure is given as a SMILES string. Values joined by “and” are separate entries in the source; they are usually repeats but may differ in a detail not shown here. Equal entries are not always repeated. Inconclusive results are not listed. Some structures have more than one record in an assay (separate samples or runs), and their calls can disagree. Active and inactive are the calls of the source. Calls come from the whole dose curve; as a rule, active = well fitted curve in the direction sought with a large enough effect in the repeat runs; inconclusive = weak or mixed curves; inactive = no such curve, though single readings can be large; an effect the other way counts as inactive or inconclusive.

Results on 24 molecules are retold here after PubChem BioAssay (Tox21).

The nature of experiment [1]: qHTS RealTime-Glo MT Cell Viability Assay in HepG2 cells - 40 hour (AID 1224870). Note: nearly all actives have a fitted effect of over 50% in size. The method, boiled down: (§1)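 HepG2 cells mixed with RealTime-Glo MT reagents (NanoLuc plus cell-permeant prosubstrate) were seeded at 600 cells/well, incubated 5 h at 37 C/5% CO2, then pinned with compounds in DMSO; nonlytic luminescence tracked viability during 40 h treatment.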
Background: qHTS replaces the single test concentration by a dilution series.

The nature of experiment [2]: A CellTox Green Cytotoxicity Assay to monitor cytotoxicity in HEK293 cells - 40 hour (AID 1224871). Note: nearly all actives have a fitted effect of over 45% in size. Note: potency is the fitted concentration of half-maximal effect. The method, boiled down: (§2)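 Cytotoxicity was tracked continuously in HEK293 cells by a DNA-binding dye excluded from viable cells. Compounds were transferred in DMSO 5 h after seeding; fluorescence was recorded at intervals up to 40 h.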
The nature of experiment [3]: qHTS RealTime-Glo MT Cell Viability Assay in HEK293 cells - 16 hour (AID 1224872). Note: nearly all actives have a fitted effect of over 50% in size. Note: potency is the fitted concentration of half-maximal effect. The method, boiled down: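 Reads taken at 0, 8, 16, 24, 32 and 40 h from the same wells. HEK293 cells (600/well) carried RealTime-Glo reagents from seeding, with compound added after a 5 h settle at 37 C.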
Experiment [4] in a line: qHTS RealTime-Glo MT Cell Viability Assay in HepG2 cells - 8 hour (AID 1224873). Note: nearly all actives have a fitted effect of over 55% in size. The method, boiled down: as §1
Experiment [5] in a line: qHTS RealTime-Glo MT Cell Viability Assay in HEK293 cells - 40 hour (AID 1224874). Note: nearly all actives have a fitted effect of over 50% in size. Note: potency is the fitted concentration of half-maximal effect. Conditions: RealTime-Glo luminescence; max response: stronger effect = lower value. The method, boiled down: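 Nonlytic bioluminescent viability monitoring. HEK293 at 600 cells/well with reagent; 5 h settle; compound transfer by pintool; plates held at 37 C and read at set time points.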
Experiment [6] in a line: A CellTox Green Cytotoxicity Assay to monitor cytotoxicity in HEK293 cells - 24 hour (AID 1224875). Note: nearly all actives have a fitted effect of over 45% in size. Note: potency is the fitted concentration of half-maximal effect. The method, boiled down:
as §2

A short description of experiment [7]: A CellTox Green Cytotoxicity Assay to monitor cytotoxicity in HepG2 cells - 16 hour (AID 1224876). Note: nearly all actives have a fitted effect of over 45% in size. The method, boiled down: (§3)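 Real-time, homogeneous cytotoxicity readout: dead-cell DNA staining by CellTox Green in HepG2 monolayers, fluorescence measured at timed intervals up to 40 h of continuous compound exposure.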
The nature of experiment [8]: qHTS RealTime-Glo MT Cell Viability Assay in HepG2 cells - 32 hour (AID 1224877). Note: nearly all actives have a fitted effect of over 55% in size. The method, boiled down:
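HepG2 suspension premixed with RealTime-Glo reagents is plated at 600 cells per well and left 5 h at 37 C/5% CO2. Compounds in DMSO then go in, and bioluminescence reflecting viable cell number is recorded over 40 h.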

Experiment [9] in a line: A CellTox Green Cytotoxicity Assay to monitor cytotoxicity in HepG2 cells - 24 hour (AID 1224878). Note: nearly all actives have a fitted effect of over 45% in size. Note: potency is the fitted concentration of half-maximal effect. The method, boiled down:
as §3

The nature of experiment [10]: A CellTox Green Cytotoxicity Assay to monitor cytotoxicity in HepG2 cells - 40 hour (AID 1224879). Note: nearly all actives have a fitted effect of over 40% in size. The method, boiled down: as §3
% is set by controls: 0 for no effect and ±100 for the full control effect.

As to `CCCCCc1ccco1`, the Potency result in experiment [1], in experiment [2], in experiment [3], in [4], in experiment [6] and in [7] was “inactive” each time. In addition, the Potency entry in experiment [8] and in experiment [9] was “inactive” in each case. Moreover, the max response in experiment [5] is 4.73% (inactive).

In the case of `O=C(O)CCCc1c[nH]c2ccccc12`, the Potency entry in experiment [1], in experiment [2], in experiment [3], in [4], in experiment [6] and in experiment [7] was “inactive” each time. In addition, in [8], the Potency result was “inactive”. Moreover, the max response in [5] is -0.277% (inactive). Also, the Potency in [9] is 17.4 µM (active).

Consider `O=C1OC[C@H](Cc2cccc(O)c2)[C@H]1Cc1cccc(O)c1`, for which the Potency entry in experiment [1], in experiment [2], in [3], in experiment [4], in experiment [6] and in experiment [7] was “inactive” each time. Besides, the Potency result in [8] and in experiment [9] was “inactive” each time. Also, the max response in experiment [5] was -19.7% (inactive).

In the case of `COc1ccc2nc(S(=O)Cc3ncc(C)c(OC)c3C)[nH]c2c1` (centres undefined), the Potency entry in experiment [1], in experiment [4], in experiment [6], in experiment [7], in [8] and in [9] was “inactive” in each case. The Potency result in [10] was “inactive”. The Potency result in [2] is “inactive and 1.7 nM (active)”; in experiment [3], 21.6 µM (active) and inactive; in [5] it was 19.3 µM (active). Besides, in experiment [5], the max response is -10.3% (inactive).

Regarding `COC(OC)OC`, the Potency entry in [1], in experiment [2], in experiment [3], in experiment [4], in experiment [6] and in [7] was “inactive” each time. Further, the Potency entry in experiment [8] is “inactive”. Also, the max response in experiment [5] is 11.5% (inactive).

As to `COC(CC(C)CCCC(C)(C)O)OC` (centres undefined), the Potency entry in experiment [1], in [2], in [3], in experiment [4], in experiment [6] and in experiment [7] was “inactive” in each case. Besides, the Potency entry in experiment [8], in experiment [9] and in experiment [10] was “inactive” in each case. Further, in experiment [5], the max response is 1.35% (inactive).

On to `CC(=O)NCCO`, for which the Potency result in experiment [1], in experiment [2], in experiment [3], in experiment [4], in experiment [6] and in [7] was “inactive” throughout. For the same molecule, the Potency entry in experiment [8] and in [9] was “inactive” in each case. The max response in [5] was 8.1% (inactive).

For the molecule `CCN(CC)CC(=O)Nc1c(C)cccc1C(=O)OC`, the Potency result in [1], in experiment [2], in experiment [3], in experiment [4], in experiment [6] and in experiment [7] was “inactive” throughout. The Potency result in experiment [8], in experiment [9] and in experiment [10] was “inactive” in each case. The max response in [5] is 0.513% (inactive).

In the case of `O=C(O)CCS`, the Potency result in experiment [1], in experiment [2], in experiment [3], in experiment [4], in experiment [6] and in [7] was “inactive” each time. The Potency result in experiment [8] and in [9] was “inactive” throughout. Further, in [5], the max response is 7.66% (inactive).

On to `O=C(O)CO`, for which the Potency result in [1], in [2], in experiment [3], in [4], in [6] and in [7] was “inactive” each time. In experiment [8], the Potency result is “inactive”. Moreover, the max response in experiment [5] is 8.33% (inactive).

Consider `CC(CO)(CO)C(=O)O`, for which the Potency entry in experiment [1], in [2], in experiment [3], in [4], in [6] and in experiment [7] was “inactive” each time. Besides, the Potency entry in experiment [8], in [9] and in experiment [10] was “inactive” each time. In experiment [5], the max response was 0.0251% (inactive).

Consider `CC1CCC(C(C)CS)CC1S` (centres undefined), for which the Potency result in [1], in experiment [3], in experiment [4], in experiment [7], in experiment [8] and in experiment [9] was “inactive” in each case. In experiment [10], the Potency result was “inactive”. For the same molecule, the Potency was 49 µM (active) in experiment [2] and 43.6 µM (active) in [6]. For the same molecule, the max response in experiment [5] was 10.8% (inactive).

As for `COc1ccc(-n2nc(C(F)F)cc2-c2ccc(S(C)=O)cc2)cc1` (centres undefined), the Potency result in experiment [1], in experiment [2], in [3], in experiment [4] and in [6] was “inactive” in each case. Besides, in experiment [5], the max response was -24.7% (inactive).

Take `O=C(c1ccccc1)c1ccc(O)cc1`: the Potency entry in experiment [1], in [2], in [3], in [4], in [6] and in experiment [7] was “inactive” throughout. The Potency result in experiment [8], in experiment [9] and in experiment [10] was “inactive” throughout. For the same molecule, in experiment [5], the max response was -20.1% (inactive).

Turning to `CCC(C)(C)C(=O)O`, the Potency entry in experiment [1], in experiment [2], in [3], in [4], in [6] and in [7] was “inactive” each time. The Potency result in experiment [8] and in experiment [9] was “inactive” in each case. Also, the max response in [5] was -0.784% (inactive).

In the case of `CC(=O)C(C)=O`, the Potency entry in [1], in experiment [2], in [3], in experiment [4], in experiment [6] and in experiment [7] was “inactive” throughout. For the same molecule, the Potency result in experiment [8] and in experiment [9] was “inactive” in each case. Moreover, the max response in [5] was 13.9% (inactive).

On to `CC(C)C(O)C(C)(C)CO` (centres undefined), for which the Potency entry in experiment [1], in experiment [2], in experiment [4], in [6], in experiment [8] and in experiment [10] was “inactive” in each case. In addition, the Potency was 899 nM (active) in experiment [3] and 0.899 µM (active) in experiment [5].

For the molecule `C1CCCCC1`, the Potency result in experiment [1], in experiment [2], in experiment [3], in experiment [4], in experiment [6] and in experiment [7] was “inactive” in each case. Also, the Potency result in experiment [10] was “inactive”. For the same molecule, the max response in experiment [5] was 1.11% (inactive).

On to `Cc1cc([N+](=O)[O-])ccc1N`, for which the Potency result in experiment [1], in experiment [2], in experiment [3], in experiment [4], in [7] and in [8] was “inactive” each time. Further, the Potency result in experiment [9] is “inactive”. For the same molecule, the max response in experiment [5] is -19.2% (inactive).

With `CCCCCCC(O)CCOC(C)=O` (centres undefined), the Potency entry in experiment [1], in [2], in [3], in experiment [4], in experiment [6] and in [8] was “inactive” in each case. The Potency result in experiment [9] and in experiment [10] was “inactive” each time. The max response in experiment [5] is 0.328% (inactive).

As for `CC1C(C)(C)C2=C(C(=O)CCC2)C1(C)C` (centres undefined), the Potency result in experiment [1], in experiment [2], in experiment [3], in experiment [4], in [6] and in [8] was “inactive” throughout. For the same molecule, in [5], the max response is -12.9% (inactive).

With `CC(C)C1CCC(C(=O)N[C@H](Cc2ccccc2)C(=O)O)CC1` (some centres undefined), the Potency entry in experiment [1], in experiment [2], in experiment [3], in experiment [4], in experiment [6] and in [7] was “inactive” each time. Further, the Potency result in experiment [9] and in experiment [10] was “inactive” each time. Further, in experiment [5], the max response is 3% (inactive).

Consider `CC(=O)N[C@@H](Cc1ccc(O)cc1)C(=O)O`, for which the Potency result in [1], in experiment [2], in experiment [3], in experiment [4], in experiment [6] and in experiment [7] was “inactive” each time. The Potency result in experiment [8], in experiment [9] and in [10] was “inactive” each time. Besides, the max response in [5] is 8.17% (inactive).

`Cc1ccc(S(=O)(=O)NC(=O)NC2CCCCC2)cc1`: the Potency entry in experiment [1], in [2], in experiment [3], in [4], in experiment [6] and in [8] was “inactive” in each case. In addition, the Potency entry in experiment [9] and in experiment [10] was “inactive” in each case. For the same molecule, the max response in [5] is 4.44% (inactive).
